Source: PubChem BioAssay (EPA / NIEHS)
Calls of active or inactive are those of the source. How the source made its calls: active means hit-call score of the fitted dose curve at least 0.9, where 1 is the maximum; inactive means score below 0.9.

How the values were obtained:
[1] = read-out: Tumor necrosis factor receptor superfamily member 6 (Homo sapiens) (UniProt P25445); assay: LTEA_HepaRG_FAS: Life Technologies and Expression Analysis (LTEA) Assay for Fas cell surface death receptor (FAS) using HepaRG (AID 2283447); settings: mRNA level, 48 h; actives raise or lower the signal
Outline: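 Differentiated human HepaRG cells, pre-cultured 48 h, were exposed in duplicate for 48 h to 8-point half-log concentrations (top 100 uM, 0.5% DMSO) in serum-free induction medium; FAS mRNA measured by qRT-PCR, normalized to ACTB/GAPDH/POLR2A, bidirectional fit versus DMSO.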

[2] = read-out: Fatty acid synthase (Homo sapiens) (UniProt P49327); assay: LTEA_HepaRG_FASN: Life Technologies and Expression Analysis (LTEA) Assay for Fatty Acid Synthase (FASN) using HepaRG (AID 2283448); settings: mRNA level, 48 h; actives raise or lower the signal
Outline: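 HepaRG, 48 h exposure, 8-pt half-log series top 100 uM, 0.5% DMSO vehicle, duplicates. Readout: FASN transcript by Fluidigm qRT-PCR; housekeeping-normalized; bidirectional curve fit vs DMSO baseline.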

[3] = read-out: Cyclin D2 (CCND2), CCND2 (gene 894); assay: LTEA_HepaRG_CCND2: Life Technologies and Expression Analysis (LTEA) Assay for Cyclin D2 (CCND2) using HepaRG (AID 2283449); settings: mRNA level, 48 h; actives raise or lower the signal;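 further: CCND2 transcript measured by TaqMan qRT-PCR and normalised to three housekeeping genes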
Outline: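 In this HepaRG study, an eight-point concentration series (max 100 uM, 0.5% DMSO) is applied for 48 h. CCND2 mRNA change is derived by qRT-PCR normalised to ACTB, GAPDH and POLR2A.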

[4] = read-out: Cyclin Dependent Kinase Inhibitor 1A (CDKN1A), CDKN1A (gene 1026); assay: LTEA_HepaRG_CDKN1A: Life Technologies and Expression Analysis (LTEA) Assay for Cyclin Dependent Kinase Inhibitor 1A (CDKN1A) using HepaRG (AID 2283450); settings: mRNA level, 48 h; actives raise or lower the signal
Outline: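 Read-out is CDKN1A mRNA by TaqMan qRT-PCR, normalized to three housekeeping genes and fitted in both directions against the DMSO baseline. Human HepaRG cells were treated 48 h with test chemicals up to 100 uM in half-log steps, 0.5% DMSO.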

[5] = read-out: Cyclin D1 (CCND1), CCND1 (gene 595); assay: LTEA_HepaRG_CCND1: Life Technologies and Expression Analysis (LTEA) Assay for Cyclin D1 (CCND1) using HepaRG (AID 2283451); settings: mRNA level, 48 h; actives raise or lower the signal;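 on AC50: TaqMan qRT-PCR transcript level normalised to ACTB GAPDH and POLR2A housekeeping genes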
Outline: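 HepaRG plated 48 h, medium switched to serum-free induction medium, chemicals added in duplicate (top 100 uM, half-log steps, 0.5% DMSO) for 48 h, cells lysed, RNA measured by TaqMan qRT-PCR.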

[6] = read-out: catalase (CAT), CAT (gene 847); assay: LTEA_HepaRG_CAT: Life Technologies and Expression Analysis (LTEA) Assay for catalase (CAT) using HepaRG (AID 2283452); settings: mRNA level, 48 h; actives raise or lower the signal
Outline: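 Differentiated HepaRG cells in serum-free induction medium were dosed 48 h in duplicate, eight half-log concentrations from 100 uM in 0.5% DMSO. Transcript measured by TaqMan qRT-PCR, normalised to ACTB/GAPDH/POLR2A, fitted bidirectionally against DMSO.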

[7] = read-out: flavin-containing dimethylaniline monooxygenases 3 (FMO3), FMO3 (gene 2328); assay: LTEA_HepaRG_FMO3: Life Technologies and Expression Analysis (LTEA) Assay for flavin-containing dimethylaniline monooxygenases 3 (FMO3) using HepaRG (AID 2283453); settings: mRNA level, 48 h; actives raise or lower the signal
Outline: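 Eight-point concentration-response in serum-free HepaRG cultures (top 100 uM, 0.5% DMSO, 48 h). Read-out: FMO3 mRNA level normalized to three endogenous control genes, fitted bidirectionally versus vehicle.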

[8] = read-out: Cytochrome P450 (CYP1A1), CYP1A1 (gene 1543); assay: LTEA_HepaRG_CYP1A1: Life Technologies and Expression Analysis (LTEA) Assay for Cytochrome P450 (CYP1A1) using HepaRG (AID 2283454); settings: mRNA level, 48 h; actives raise or lower the signal
Outline: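 HepaRG, 48 h post-plating switched to serum-free induction medium; 8-pt conc-response (top 100 uM, half-log, 0.5% DMSO), duplicates, 48 h. Lysis in RLT, TaqMan qRT-PCR for CYP1A1; gain or loss vs DMSO.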

[9] = read-out: CFLAR gene, CFLAR (gene 8837); assay: LTEA_HepaRG_CFLAR: Life Technologies and Expression Analysis (LTEA) Assay for CFLAR gene using HepaRG (AID 2283455); settings: mRNA level, 48 h; actives raise or lower the signal
Outline: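 Gain- or loss-of-signal changes in CFLAR transcript were fitted bidirectionally relative to 0.5% DMSO. Cells (HepaRG, duplicate wells) were dosed for 48 h across eight half-log concentrations topping at 100 uM; quantitation by TaqMan qRT-PCR.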

[10] = read-out: Forkhead box O1 (FOXO1), FOXO1 (gene 2308); assay: LTEA_HepaRG_FOXO1: Life Technologies and Expression Analysis (LTEA) Assay for Forkhead box O1 (FOXO1) using HepaRG (AID 2283456); settings: mRNA level, 48 h; actives raise or lower the signal
Outline: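 Using one lot of HepaRG hepatic cells kept in 0.5% DMSO, the team applied test chemicals in duplicate, half-log dilutions from 100 uM, for 48 h. Expression, normalised to ACTB/GAPDH/POLR2A, was compared with vehicle in either direction.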

[11] = read-out: growth arrest and DNA damage 45 (GADD45A), GADD45A (gene 1647); assay: LTEA_HepaRG_GADD45A: Life Technologies and Expression Analysis (LTEA) Assay for growth arrest and DNA damage 45 (GADD45A) using HepaRG (AID 2283458); settings: mRNA level, 48 h; actives raise or lower the signal
Outline: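 HepaRG, 48 h exposure, 8 conc. (top 100 uM, half-log steps), 0.5% DMSO vehicle, duplicates. Read-out: qRT-PCR mRNA level, housekeeping-normalized (ACTB/GAPDH/POLR2A). Curves fit bidirectionally vs DMSO baseline.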

[12] = read-out: Forkhead box O3 (FOXO3), FOXO3 (gene 2309); assay: LTEA_HepaRG_FOXO3: Life Technologies and Expression Analysis (LTEA) Assay for Forkhead box O3 (FOXO3) using HepaRG (AID 2283459); settings: mRNA level, 48 h; actives raise or lower the signal
Outline: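 Gene-expression endpoint: FOXO3 transcript level by qRT-PCR in HepaRG cultures treated 48 h with chemicals up to 100 uM (half-log, 0.5% DMSO vehicle).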

[13] = read-out: ABC Transporter (ABCB1), ABCB1 (gene 5243); assay: LTEA_HepaRG_ABCB1: Life Technologies and Expression Analysis (LTEA) Assay for ABC Transporter (ABCB1) using HepaRG (AID 2283460); settings: mRNA level, 48 h; actives raise or lower the signal
Outline: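 Human liver HepaRG line treated 48 h with up to 100 uM compound (eight half-log points, 0.5% DMSO); ABCB1 mRNA change fitted bidirectionally against DMSO controls.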

[14] = read-out: ABC Transporter (ABCC3), ABCC3 (gene 8714); assay: LTEA_HepaRG_ABCC3: Life Technologies and Expression Analysis (LTEA) Assay for ABC Transporter (ABCC3) using HepaRG (AID 2283462); settings: mRNA level, 48 h; actives raise or lower the signal
Outline: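 Human HepaRG, 48 h dosing, 8-pt half-log series from 100 uM, 0.5% DMSO vehicle, duplicates. ABCC3 mRNA by TaqMan qRT-PCR, housekeeping-normalized; bidirectional curve fit vs DMSO.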

[15] = read-out: ABC Transporter (ABCB11), ABCB11 (gene 8647); assay: LTEA_HepaRG_ABCB11: Life Technologies and Expression Analysis (LTEA) Assay for ABC Transporter (ABCB11) using HepaRG (AID 2283463); settings: mRNA level, 48 h; actives raise or lower the signal
Outline: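 Using HepaRG cultures held in 0.5% DMSO, chemicals were tested at half-log dilutions from 100 uM for 48 h. Induction or suppression of ABCB11 mRNA, normalized to ACTB, GAPDH and POLR2A, was fitted bidirectionally against vehicle.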

[16] = read-out: ABC Transporter (ABCC2), ABCC2 (gene 1244); assay: LTEA_HepaRG_ABCC2: Life Technologies and Expression Analysis (LTEA) Assay for ABC Transporter (ABCC2) using HepaRG (AID 2283464); settings: mRNA level, 48 h; actives raise or lower the signal
Outline: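 HepaRG, 48 h post-plating; serum-free induction medium; cpd 8-pt, 100 uM top, half-log, 0.5% DMSO, duplicate, 48 h. Readout: ABCC2 mRNA by qRT-PCR, norm. ACTB/GAPDH/POLR2A. Bidirectional fit vs DMSO baseline.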

[17] = read-out: Broad substrate specificity ATP-binding cassette transporter ABCG2 (Homo sapiens) (UniProt Q9UNQ0); assay: LTEA_HepaRG_ABCG2: Life Technologies and Expression Analysis (LTEA) Assay for ABC Transporter (ABCG2) using HepaRG (AID 2283465); settings: mRNA level, 48 h; actives raise or lower the signal
Outline: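 Gene expression of ABCG2 in HepaRG liver cells is quantified by qRT-PCR following 48 h exposure across an eight-point series topping at 100 uM. Values come from bidirectional fitting relative to DMSO vehicle.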

[18] = read-out: ATP-citrate lyase (ACLY), ACLY (gene 47); assay: LTEA_HepaRG_ACLY: Life Technologies and Expression Analysis (LTEA) Assay for ATP-citrate lyase (ACLY) using HepaRG (AID 2283466); settings: mRNA level, 48 h; actives raise or lower the signal
Outline: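 ACLY expression changes in human HepaRG liver cells are quantified by qRT-PCR after 48 h exposure to test chemicals (maximum 100 uM, half-log steps). Values are fitted in both directions relative to 0.5% DMSO vehicle.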

[19] = read-out: growth arrest and DNA damage 45 (GADD45B), GADD45B (gene 4616); assay: LTEA_HepaRG_GADD45B: Life Technologies and Expression Analysis (LTEA) Assay for growth arrest and DNA damage 45 (GADD45B) using HepaRG (AID 2283461); settings: mRNA level, 48 h; actives raise or lower the signal
Outline: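 HepaRG, ~100,000 cells/well, 48 h plating; serum-free induction medium; cpd 100 uM top, half-log x8, 0.5% DMSO, duplicate, 48 h; lysis in RLT, RNA isolation, qRT-PCR; norm ACTB/GAPDH/POLR2A; bidirectional fit vs DMSO.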

[20] = CEETOX_H295R_TESTO: CeeTox H295R High-throughput Steroidogenesis Assay for Testosterone (TESTO) (AID 2283457); settings: actives raise or lower the signal
Outline: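 H295R, passage ≤10, 48 h dosing; media extracted with MTBE → HPLC-MS/MS for testosterone; 7-pt standard curve sets LLOQ/ULOQ; bidirectional fit vs DMSO; MTT viability same wells.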

Measured: AC50

Sequence of Broad substrate specificity ATP-binding cassette transporter ABCG2 (Homo sapiens) (Q9UNQ0 whole entry, looked up): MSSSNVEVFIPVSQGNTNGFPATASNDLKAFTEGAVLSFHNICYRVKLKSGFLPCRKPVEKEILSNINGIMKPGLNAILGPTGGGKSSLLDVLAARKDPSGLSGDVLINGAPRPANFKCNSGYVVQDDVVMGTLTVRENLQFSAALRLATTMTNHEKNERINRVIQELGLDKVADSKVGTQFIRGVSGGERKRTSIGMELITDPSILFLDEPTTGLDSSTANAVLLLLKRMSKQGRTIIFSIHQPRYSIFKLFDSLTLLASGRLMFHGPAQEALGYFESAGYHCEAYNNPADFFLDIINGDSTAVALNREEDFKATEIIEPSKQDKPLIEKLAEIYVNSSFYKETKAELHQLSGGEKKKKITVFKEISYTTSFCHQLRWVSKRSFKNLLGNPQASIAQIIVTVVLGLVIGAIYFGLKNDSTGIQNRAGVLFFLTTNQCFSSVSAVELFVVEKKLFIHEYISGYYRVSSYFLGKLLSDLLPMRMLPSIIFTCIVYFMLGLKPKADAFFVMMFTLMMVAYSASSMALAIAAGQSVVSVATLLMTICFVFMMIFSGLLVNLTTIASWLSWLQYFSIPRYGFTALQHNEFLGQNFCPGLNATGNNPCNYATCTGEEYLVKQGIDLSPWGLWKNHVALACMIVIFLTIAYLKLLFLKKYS
Sequence of Fatty acid synthase (Homo sapiens) (P49327 whole entry, looked up): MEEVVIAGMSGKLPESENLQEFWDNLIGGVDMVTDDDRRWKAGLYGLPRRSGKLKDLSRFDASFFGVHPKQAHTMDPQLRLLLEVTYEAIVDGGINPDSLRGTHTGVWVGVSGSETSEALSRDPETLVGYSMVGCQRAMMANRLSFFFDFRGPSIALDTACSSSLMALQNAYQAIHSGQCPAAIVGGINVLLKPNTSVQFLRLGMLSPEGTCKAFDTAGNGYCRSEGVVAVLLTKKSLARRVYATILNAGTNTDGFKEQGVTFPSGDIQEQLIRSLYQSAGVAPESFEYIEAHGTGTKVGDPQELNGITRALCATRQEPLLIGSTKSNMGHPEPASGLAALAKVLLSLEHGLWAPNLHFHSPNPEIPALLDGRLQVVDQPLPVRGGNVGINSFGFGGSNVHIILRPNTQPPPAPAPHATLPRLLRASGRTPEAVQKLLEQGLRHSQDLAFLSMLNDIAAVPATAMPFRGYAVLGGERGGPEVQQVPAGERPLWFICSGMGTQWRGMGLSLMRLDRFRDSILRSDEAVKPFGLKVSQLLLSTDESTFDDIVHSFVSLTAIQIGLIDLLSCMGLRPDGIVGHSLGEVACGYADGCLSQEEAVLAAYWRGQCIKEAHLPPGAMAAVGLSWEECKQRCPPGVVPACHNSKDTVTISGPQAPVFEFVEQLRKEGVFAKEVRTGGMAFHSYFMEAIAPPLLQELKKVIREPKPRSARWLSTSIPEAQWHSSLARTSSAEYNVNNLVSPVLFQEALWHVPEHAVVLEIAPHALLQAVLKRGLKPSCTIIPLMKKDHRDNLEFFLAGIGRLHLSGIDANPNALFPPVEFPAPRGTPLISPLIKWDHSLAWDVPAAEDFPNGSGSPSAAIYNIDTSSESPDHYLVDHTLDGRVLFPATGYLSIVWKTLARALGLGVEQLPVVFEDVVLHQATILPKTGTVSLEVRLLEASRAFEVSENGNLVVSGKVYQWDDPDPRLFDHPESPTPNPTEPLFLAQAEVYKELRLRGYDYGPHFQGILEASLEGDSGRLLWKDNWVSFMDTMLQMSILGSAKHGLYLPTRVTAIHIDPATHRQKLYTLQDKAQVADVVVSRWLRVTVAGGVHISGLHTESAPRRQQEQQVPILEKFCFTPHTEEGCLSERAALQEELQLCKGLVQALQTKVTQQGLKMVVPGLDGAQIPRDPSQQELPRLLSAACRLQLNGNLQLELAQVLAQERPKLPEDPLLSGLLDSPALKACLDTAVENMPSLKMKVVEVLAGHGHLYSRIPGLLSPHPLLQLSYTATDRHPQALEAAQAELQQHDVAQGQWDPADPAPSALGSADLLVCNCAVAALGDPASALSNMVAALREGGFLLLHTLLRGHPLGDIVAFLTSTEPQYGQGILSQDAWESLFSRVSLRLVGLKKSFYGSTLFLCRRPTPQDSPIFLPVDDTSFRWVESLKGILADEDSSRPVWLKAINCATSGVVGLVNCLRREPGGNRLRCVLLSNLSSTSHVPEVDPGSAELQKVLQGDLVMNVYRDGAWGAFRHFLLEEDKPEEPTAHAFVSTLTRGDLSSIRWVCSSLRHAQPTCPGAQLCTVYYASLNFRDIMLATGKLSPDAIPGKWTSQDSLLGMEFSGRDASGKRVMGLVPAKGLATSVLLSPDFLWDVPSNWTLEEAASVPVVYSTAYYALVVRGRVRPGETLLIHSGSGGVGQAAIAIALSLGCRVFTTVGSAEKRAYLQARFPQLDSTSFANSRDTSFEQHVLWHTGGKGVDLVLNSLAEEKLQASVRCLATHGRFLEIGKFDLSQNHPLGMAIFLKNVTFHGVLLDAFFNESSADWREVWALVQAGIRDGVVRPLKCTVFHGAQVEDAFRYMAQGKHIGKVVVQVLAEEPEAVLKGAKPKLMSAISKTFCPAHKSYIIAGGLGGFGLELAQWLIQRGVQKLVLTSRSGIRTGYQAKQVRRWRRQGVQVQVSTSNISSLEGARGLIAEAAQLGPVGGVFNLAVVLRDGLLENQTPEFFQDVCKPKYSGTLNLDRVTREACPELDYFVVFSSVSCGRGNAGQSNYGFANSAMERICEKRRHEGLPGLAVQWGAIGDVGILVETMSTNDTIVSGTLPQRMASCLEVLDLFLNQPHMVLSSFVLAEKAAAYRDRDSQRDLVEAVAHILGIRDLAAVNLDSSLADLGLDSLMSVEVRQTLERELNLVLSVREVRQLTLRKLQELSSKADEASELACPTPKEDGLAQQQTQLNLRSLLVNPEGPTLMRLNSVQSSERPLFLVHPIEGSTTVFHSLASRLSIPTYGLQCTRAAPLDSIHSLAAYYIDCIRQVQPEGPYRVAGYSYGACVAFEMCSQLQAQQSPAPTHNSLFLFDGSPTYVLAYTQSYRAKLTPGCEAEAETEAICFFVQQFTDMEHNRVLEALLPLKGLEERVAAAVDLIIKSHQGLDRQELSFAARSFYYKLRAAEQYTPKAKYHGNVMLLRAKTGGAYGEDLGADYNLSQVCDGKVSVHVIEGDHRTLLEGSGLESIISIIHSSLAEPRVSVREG

Cc1cc(C2CC2)nc(Nc2ccccc2)n1
active: [2] 50 µM | [8] 0.52 µM | [15] 74.6 µM
not listed: [19] | [20]
inactive: all other assays above

CCOC(=O)CC(SP(=O)(OC)OC)C(=O)OCC (centres undefined)
active: [8] 30.8 µM | [15] 22.7 µM
not listed: [19] | [20]
inactive: all other assays above

O=c1ccc(=O)[nH][nH]1
not listed: [19] | [20]
inactive: all other assays above

CCCCOC(=O)[C@@H](C)Oc1ccc(Oc2ccc(C#N)cc2F)cc1
active: [8] 23.3 µM
not listed: [20]
inactive: all other assays above

S=C1NCCN1
not listed: [20]
inactive: all other assays above

CC(COc1ccc(Oc2ccccc2)cc1)Oc1ccccn1 (centres undefined)
active: [2] 30.5 µM | [8] 77.4 µM | [16] 29.2 µM | [17] 20.6 µM
not listed: [19]
inactive: all other assays above

COP(=O)(OC)SCn1c(=O)oc2cc(Cl)cnc21
active: [5] 78.5 µM | [8] 38.6 µM | [11] 0.029 µM | [15] 39.3 µM
not listed: [19] | [20]
inactive: all other assays above
